# Compounds without any hit were thinned out: in the full panel of roughly 83,000, 20% have a hit.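 96-well plates, one dose, 48 hours. Percent growth reported; active if below 10.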 A number with no mark means an inactive call. Activity calls are given as the source filed them.
# Key:
# Assay in all cases: NCI-60 one-dose screen, 48 h (100 = growth as untreated, 0 = no growth, -100 = all killed)
# Settings in all cases: 10 µM
# HCT-15 colon = system: HCT-15 colon
# HT29 colon = system: HT29 colon
# SNB-19 CNS = system: SNB-19 CNS
# U251 CNS = system: U251 CNS
# PC-3 prostate = system: PC-3 prostate
# SK-MEL-5 melanoma = system: SK-MEL-5 melanoma
# UACC-62 melanoma = system: UACC-62 melanoma
# LOX IMVI melanoma = system: LOX IMVI melanoma
# SK-MEL-28 melanoma = system: SK-MEL-28 melanoma
# SK-MEL-2 melanoma = system: SK-MEL-2 melanoma
# EKVX NSCLC = system: EKVX NSCLC
# SN12C renal = system: SN12C renal
# UO-31 renal = system: UO-31 renal
# TK-10 renal = system: TK-10 renal
# ACHN renal = system: ACHN renal
# CAKI-1 renal = system: CAKI-1 renal
# A498 renal = system: A498 renal
# CCRF-CEM leukemia = system: CCRF-CEM leukemia
# MOLT-4 leukemia = system: MOLT-4 leukemia
SMILES,growth (HCT-15 colon),growth (HT29 colon),growth (SNB-19 CNS),growth (U251 CNS),growth (PC-3 prostate),growth (SK-MEL-5 melanoma),growth (UACC-62 melanoma),growth (LOX IMVI melanoma),growth (SK-MEL-28 melanoma),growth (SK-MEL-2 melanoma),growth (EKVX NSCLC),growth (SN12C renal),growth (UO-31 renal),growth (TK-10 renal),growth (ACHN renal),growth (CAKI-1 renal),growth (A498 renal),growth (CCRF-CEM leukemia),growth (MOLT-4 leukemia)
CC(=O)Nc1ccc(-c2cn(-c3cccc(C(=O)Nc4ccc(Cl)c(C(F)(F)F)c4)c3)nn2)cn1,-57.8% (active),-50.3% (active),-35.3% (active),-59.5% (active),1.58% (active),38.5%,-62.4% (active),-90.8% (active),-80.6% (active),-38.3% (active),-30.2% (active),-48.4% (active),-56% (active),-18% (active),-52.5% (active),-27.8% (active),-63.1% (active),30%,7.02% (active)
Clc1cccc(N/N=C/c2c[nH]c3ccccc23)n1,18.9%,30.4%,43.2%,34.7%,25.2%,41.7%,55.1%,17.9%,79.8%,73.3%,32.4%,16.8%,10.4%,71.7%,44.7%,35.5%,75.7%,8.71% (active),23.8%
CC(=O)Nc1nc(-c2ccc(N3CCN(C)CC3)c(NS(=O)(=O)c3cccc4c(N(C)C)cccc34)c2)cs1,18.5%,21.7%,58.8%,28.1%,48.7%,12.5%,13.1%,-35.6% (active),-80.1% (active),65.3%,,75.6%,60%,84.3%,60.7%,66.5%,117%,8.38% (active),
O=C(NO)c1ccc(Cn2ccc3c(NCc4ccccc4)ncnc32)cc1,-16.7% (active),0.726% (active),-7.76% (active),-34% (active),7.14% (active),-75% (active),-43.3% (active),-99.6% (active),0.239% (active),-2.65% (active),21.4%,13.9%,4.26% (active),-7.3% (active),0.241% (active),2.72% (active),-20.1% (active),8.45% (active),3.81% (active)
COc1ccc(-c2nc(Nc3ccccc3S(N)(=O)=O)c3ccccc3n2)cc1,28.1%,8.94% (active),57.7%,3.82% (active),55.6%,61.3%,56.5%,-79.9% (active),76.7%,110%,65%,26.3%,29.2%,67.4%,15.3%,7.47% (active),,64.1%,21.1%
Cn1cc(-c2cc(N)n3nc(-c4c[nH]c5ccc(Br)cc45)cc3n2)c2cccnc21,-77% (active),-81.7% (active),-83.5% (active),-83.9% (active),-45.9% (active),-98.3% (active),-93.9% (active),-95.6% (active),-95.8% (active),-56.4% (active),-86.7% (active),,-78.8% (active),-85.9% (active),-98.9% (active),-60.7% (active),,-19.1% (active),-23.8% (active)
O=C(N/N=C/c1ccc(B(O)O)o1)c1[nH]c2ccc(Br)cc2c1-c1ccccc1,16.1%,3.98% (active),40.7%,10.1%,19.2%,11.5%,19.4%,32.9%,62.1%,26.5%,44.3%,31.2%,42.2%,64.7%,44.8%,30%,76.5%,3.97% (active),16.9%
O=C(Nc1ccc(Cl)c(C(F)(F)F)c1)c1cncc(C#Cc2cnc3ccc(N4CCOCC4)nn23)c1,15.8%,8.82% (active),-10.8% (active),,23.4%,4.01% (active),-10.3% (active),-48.9% (active),0.817% (active),-33.8% (active),19.2%,6.18% (active),-33.6% (active),23.8%,-35% (active),9.84% (active),-19.3% (active),37.5%,0.617% (active)

# From PubChem BioAssay (NCI)
